High-throughput results: PubChem BioAssay, National Center for Advancing Translational Sciences (NCATS)
HPGD inh: qHTS Assay for Inhibitors of HPGD (15-Hydroxyprostaglandin Dehydrogenase). 150,000 compounds, 4.3% hits. 15-hydroxyprostaglandin dehydrogenase [NAD(+)] (Homo sapiens), P15428. Potency, µM, inactives show top-dose activity change, negative = inhibition, usual class: inhibitors. purified HPGD, NADH fluorescence kinetic, PGE2 substrate; also: potency is read from the fitted curve at half-maximal effect
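NADH formation kinetics: reaction with 30 uM PGE2 and 1 mM NAD+ (final), 20 nM enzyme, Tris-HCl pH 8 with Tween 20, after 15 min compound preincubation at room temperature. Fluorescence change, last versus first of five reads.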
ALDH1A1 block: qHTS Assay for Inhibitors of Aldehyde Dehydrogenase 1 (ALDH1A1); 220,000 compounds, 7.3% hits; Potency, µM (titrated, usually from 75.3 µM), without a hit: top-dose activity, negative = inhibition, most hits filed as inhibitors; AID 1030, 2008; Purified ALDH1A1, NADH fluorescence, propionaldehyde substrate; Aldehyde dehydrogenase 1A1 (Homo sapiens), P00352;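 also: potency is read from the fitted curve at half-maximal effect; plate controls were no enzyme wells and a reference inhibitor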
Target sequence (P00352 whole entry, looked up): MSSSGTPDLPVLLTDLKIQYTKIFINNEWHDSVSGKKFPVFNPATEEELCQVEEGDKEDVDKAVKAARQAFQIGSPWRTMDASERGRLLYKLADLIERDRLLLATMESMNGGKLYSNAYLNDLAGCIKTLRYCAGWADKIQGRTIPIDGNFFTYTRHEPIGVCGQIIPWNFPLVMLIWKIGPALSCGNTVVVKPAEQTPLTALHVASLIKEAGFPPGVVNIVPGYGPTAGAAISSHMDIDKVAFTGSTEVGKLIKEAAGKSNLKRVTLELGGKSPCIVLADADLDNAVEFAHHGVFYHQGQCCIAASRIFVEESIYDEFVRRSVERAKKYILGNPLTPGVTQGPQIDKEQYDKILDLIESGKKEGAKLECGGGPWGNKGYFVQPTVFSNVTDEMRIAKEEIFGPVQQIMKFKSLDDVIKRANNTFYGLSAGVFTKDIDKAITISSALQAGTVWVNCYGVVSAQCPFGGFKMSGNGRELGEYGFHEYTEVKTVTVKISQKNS
PNC inhibitor: High Content Assay for Compounds that inhibit the Assembly of the Perinucleolar Compartment; PC3M PTB-GFP, PNC prevalence imaging, 16 h; active compounds read low; activity change (PNC), negative = inhibition, % at 10 µM; 140,000 compounds, 3.1% hits; AID 2417, 2010;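 active = readout at or below -70, meaning at least 70% loss of cells showing the perinucleolar compartment, a nuclear body marking cancer cells; inconclusive = readout between -30 and a set limit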;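 also: plate controls were DMSO wells for no effect and camptothecin positive control wells for full effect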
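Read-out is percentage of cells bearing a perinucleolar compartment, from automated 20x imaging of fixed, Hoechst-stained PC3M PTB-GFP cells. Cells were seeded 4 h, then exposed 16 h to compound (23 nl of library stock) in duplicate plates.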
An asterisk follows results filed as active; ? = inconclusive; nt = no result shown; ! = not confirmed by another sample; [ ] = remark or other dose. Compounds with a hit are over-represented: about 11% of the library has one in this group of screens. Unless noted, calls follow the shape of the dose curve; as a rule, active = well fitted inhibition curve with a large enough effect (not every such curve was filed as active); inconclusive = small, poorly fitted or top-dose-only effect, or another doubt; inactive = no such curve, though single readings can be large or run the other way. Unless noted, % is scaled to controls: 0 for no effect and ±100 for the full control effect.

SMILES | HPGD inh | ALDH1A1 block | PNC inhibitor
CN1CCN(C(=O)/C(=C\c2ccccc2)c2ccccc2)CC1 | 17.8µM* | 10.0% | 8.4
O=C(Nc1cc(S(=O)(=O)Nc2ccc(Cl)cc2)ccc1N1CCCCC1)c1ccc(F)cc1 | ? | 28.2µM* | ?
COc1ccc(C(=O)N2CCC[C@@]3(CCN(C(=O)Nc4ccccc4)C3)C2)cc1 | -5.3% | -3.8% | nt
Cc1cnc(C(=O)OCC(=O)N2c3ccccc3NC(=O)C2(C)C)cn1 | -7.4% | 6.6% | ?
COc1ccccc1NC(=S)NC(NC(=O)c1ccco1)C(Cl)(Cl)Cl (stereo not given) | -20.9% | 14.1µM* | 7.6
O=C(COc1ccc(Cl)cc1)NCc1ccncc1 | nt | 10.2% | nt
CCOC(=O)COc1cc([N+](=O)[O-])cc2cccnc12 | nt | -11.7% | nt
O=C(NNC(=S)NC(=O)c1sc2ccccc2c1Cl)c1ccc(Cl)cc1 | -24.0% | 28.2µM* | 10.4
Cc1cc(O)cc(O)c1C(=O)OC1(C)C(=O)C=C2C=C(/C=C/C(=O)O)OC=C2C1=O (stereo not given) | -16.9% | ? | nt
COc1ccc(N2CCN(C(=O)CN(C)S(=O)(=O)c3cc(C)ccc3OC)CC2)cc1 | nt | -1.5% | nt
COc1cccc(CNc2ncn[nH]2)c1OCc1ccc(F)cc1 | nt | 28.2µM* | nt
CC(C)CCn1c(=O)c2ccccc2n2c(CCl)nnc12 | nt | 25.1µM* | nt
COc1ccc(-n2c(C)cc(C(=O)CN3C(=O)NC4(CCCc5sccc54)C3=O)c2C)cc1 (stereo not given) | -21.7% | -7.9% | 32.5
C=CCSC1=C(C#N)C(c2ccccc2OC)CC(=O)N1 (stereo not given) | -16.0% | ? | 8.7
COc1ccc2ccccc2c1-c1c(OC)ccc2ccccc12 | 0.7% | 8.6% | nt
CN(CCC(=O)O)S(=O)(=O)c1ccccc1 | -14.6% | 15.4%[13.5 µM] | nt
Cc1cc(N2C(=O)C(O)=C(C(=O)c3ccc(C)o3)C2c2cccs2)no1 (stereo not given) | 28.2µM* | 22.4µM* | 17.3
O=C(c1ccc(F)cc1)C1CCN(C(=O)NC2CCCCC2)CC1 | -8.4% | 11.2µM* | 5.5
COC(=O)[C@@H](NC(=O)O[C@@H]1C(=O)c2cc(OC)ccc2O[C@H]1c1ccc(OC)c(Br)c1)C(C)C | -18.8% | -7.2% | nt
CCOC(=O)C(=O)Nc1cc(C)on1 | nt | -10.2% | nt
COC(=O)C1=C(C)N(CCc2cc(OC)c(OC)c(OC)c2)C(=O)N[C@H]1c1ccc(Br)cc1 | -2.2% | -0.1% | ?
O=C(Nc1ncccn1)c1ccc([N+](=O)[O-])cc1 | nt | -10.2% | nt
CC(=O)c1ccc(NC(=S)NNC(=O)NC2CCCCC2)cc1 | nt | 1µM* | nt
O=C(CCCNS(=O)(=O)c1cccc2nsnc12)NCc1ccccc1 | nt | 5.01µM* | ?
COc1ccc(NC(=O)CN2CCN(S(=O)(=O)c3ccc(C(C)C)cc3)CC2)cc1OC | -7.5% | ? | 26.3
SMILES | HPGD inh | ALDH1A1 block | PNC inhibitor
O=C(NNC(=O)c1ccccc1Br)c1ccc(Cl)cc1 | -13.7% | 1.5% | 97.1
COc1ccc(NC(=O)C(=S)NC2CCCCC2)cc1 | nt | -1.9% | nt
CCN(CC)c1ccc2cc(C=O)c(=O)oc2c1 | ? | ? | -4.6
S=C(c1cn(CCOc2ccccc2)c2ccccc12)N1CCCC1 | -22.7% | -6.1% | -6.5
Cc1sc(NC(=O)CCl)c(C(=O)c2ccccc2)c1C | 28.2µM* | 0.708µM* | -6.7
NCCCCCc1nnc(SCc2ccccc2Cl)o1 | 1.9% | 9.0% | 1.5
COC(=O)C1CCN(CC(=O)Nc2cc(Cl)ccc2OC)CC1 | nt | 9.5% | nt
CC(=O)Nc1ccc(C(=O)N/N=C(\C)CC(=O)Nc2ccc(OCc3ccccc3)cc2)cc1 | -12.2% | -6.0% | -4.1
Cc1nc(SCC(=O)Nc2cc(Cl)ccc2[N+](=O)[O-])nc(C)c1C | -20.2% | 16.4% | 37.7
CC(=O)Nc1c(O)n(C)c2ccccc12 | -3.4% | 11.1% | 34.1
COc1ccc(N2CCN(C(=O)c3ccc(N(C)S(=O)(=O)c4ccc(C)cc4)cc3)CC2)cc1 | nt | 5.9% | nt
CN1C(=S)N(c2ccccc2)C(=O)/C1=C/c1cccs1 | -23.5% | 10.3% | -6.8
COc1ccccc1N1CCN(C(=O)/C=C/c2ccc(C)cc2)CC1 | -6.4% | -1.9% | 39.9
O=C(O)CCCC(=O)NCCCCc1ccccc1 | -4.3% | 1.9% | ?
CCOC(=O)CSc1nc2c(sc(=S)n2Cc2ccco2)c(=O)n1-c1ccc(F)cc1 | -15.6% | -15.0% | 8.9
Fc1cccc(Cc2noc(CN3CCCCC3CCc3ccccn3)n2)c1 (stereo not given) | nt | 7.8% | nt
CCC(C)NS(=O)(=O)c1ccc(S(=O)(=O)N2CC=C(c3ccc(F)cc3)CC2)cc1 (stereo not given) | ? | -1.8% | -13.2
CC(C)C(=O)NC(=S)Nc1ccccc1C(=O)NC1CCCCC1 | -8.8% | -4.8% | -113.8*
OC(c1ccc(Cl)cc1)c1nnc(-c2ccccc2)o1 (stereo not given) | 17.8µM* | 0.4% | -6.6
CC(=O)C1=C(C)N(Cc2ccco2)C(=O)N[C@@H]1c1ccccc1 | -6.3% | 4.0% | nt
Nc1nnc(SCc2nnc(-c3ccccc3)o2)s1 | nt | 2.0% | nt
CSc1nnc2c(n1)OC=Nc1ccccc1-2 | -20.6% | 6.4% | 8.1
O=c1cc(CN2CCN(c3ccccc3F)CC2)c2cc(O)c(-c3ccccc3)cc2o1 | -23.3% | 28.2µM* | 20.4
CC(/C=C/c1ccco1)=N/NC(=O)CNc1ccccc1C | nt | -7.4% | nt
CN(C)c1nc(N(C)C)nc(N(C#N)CN2C(=O)c3ccccc3S2(=O)=O)n1 | nt | 20µM* | nt
SMILES | HPGD inh | ALDH1A1 block | PNC inhibitor
O=C(O)CCN1CCc2ccccc2C1c1cccs1 (stereo not given) | nt | -7.8% | nt
CC(C)C[C@H](N)C(=O)O | -2.1% | 5.8%[13.5 µM] | nt
C=CCNc1nc(Cl)nc(Nc2ccc([N+](=O)[O-])cc2)n1 | nt | 1.6% | nt
CCOc1cc(CNc2ccc3c(c2)OCCO3)cc(Br)c1OCC | -18.1% | ? | -83.2*
CCOC(=O)c1cnc(-c2cccc(OC)c2)[nH]c1=O | -11.3% | ? | -7.5
CC(=O)c1ccc(-n2nnnc2SCC(=O)Nc2sc(C)c(C)c2C#N)cc1 | -9.3% | 17.8µM* | -9.9
Cc1cccc2sc(NC(=O)C3CCCO3)nc12 (stereo not given) | -17.5% | -13.0% | -100.0*
COc1ccc(C(=O)n2nc(C)cc2C)cc1OC | -9.4% | 3.2% | -25.9
O=C(O)c1cc(-c2ccco2)nc2ccc(Br)cc12 | ? | 3.98µM*! | ?
COc1cccc(-n2nc(-c3ccnn3-c3ccc(C)cc3)c(=O)n(C)c2=O)c1 | -24.5% | 39.8µM* | ?
O=C(NC(=S)Nc1cccc(NC(=O)c2ccccc2Cl)c1)c1cccs1 | -9.0% | 4.47µM* | 40.9
CCCC[C@@H]1C[C@H]1C(NC(=O)c1ccc(C(F)(F)F)cc1)c1ccc(C(=O)OC)cc1 (stereo not given in full) | -3.1% | ? | nt
NNc1nc(-c2ccccc2)cc(-c2ccccc2O)n1 | -14.4% | 6.0% | -106.0*
